G9a inh-1: qHTS Assay for Inhibitors of Histone Lysine Methyltransferase G9a; Histone-lysine N-methyltransferase EHMT2 (Homo sapiens), Q96KQ7; G9a H3K9 monomethylation, AlphaScreen, 2 h; Potency, µM (top dose mostly 102 µM), without a hit: at the top dose activity, negative = inhibition, hits mostly inhibitors; actives 8.8% (n = 350,000); also: potency is read from the fitted curve at half-maximal effect; % is scaled to controls: 0 for no effect and ±100 for the full control effect; nearly all actives have a fitted effect of over 75% in size
Target sequence (Q96KQ7 913-1193 limits assumed): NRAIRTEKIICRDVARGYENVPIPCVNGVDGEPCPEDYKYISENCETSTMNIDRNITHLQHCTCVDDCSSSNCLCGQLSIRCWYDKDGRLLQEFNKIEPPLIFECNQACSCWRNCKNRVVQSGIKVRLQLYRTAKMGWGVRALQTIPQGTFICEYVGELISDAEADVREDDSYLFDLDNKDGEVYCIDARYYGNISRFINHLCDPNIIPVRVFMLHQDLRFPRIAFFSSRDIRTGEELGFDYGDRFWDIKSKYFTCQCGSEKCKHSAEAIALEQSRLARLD
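Signal arises when biotinylated H3K9 peptide, once monomethylated, bridges streptavidin donor and antibody-captured acceptor beads. Enzyme at 20 nM was preincubated 15 min with test compounds; peptide 500 nM and SAM 20 uM then reacted for 2 h.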
PI5P4Ka inh: qHTS for Inhibitors of phosphatidylinositol 5-phosphate 4-kinase (PI5P4K) | Phosphatidylinositol 5-phosphate 4-kinase type-2 alpha (Homo sapiens), P48426 | max response, % | PI5P4Kalpha enzyme, ADP-Glo luminescence, 60 min; hits give low values | actives 1.2% (n = 330,000); active = max response of -50% or lower; inconclusive = between -30% and -50%; inactive = -30% or higher; also: value at the top dose of about 77 µM; % is scaled to controls: 0 for no effect and ±100 for the full control effect
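Single end-point luminescence (ADP-Glo) quantified ADP from PI5P4Kalpha turnover; ATP 5 microM final, 1 h at RT, 0.1% CHAPS and 0.28 mM EGTA in HEPES pH 7.4.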
HP1b binding inh: HTS for Inhibitors of HP1-beta Chromodomain Interactions with Methylated Histone Tails | Chromobox protein homolog 1 (Homo sapiens), P83916 | AlphaScreen HP1-beta / biotin-H3K9me3 peptide binding | Potency, µM (series often up to 114 µM), inactives show at the highest dose activity change, negative = inhibition, usual class: inhibitors | actives 0.56% (n = 390,000) | AID 540317, 2011; also: potency is read from the fitted curve at half-maximal effect; nearly all actives have a fitted effect of over 70% in size
Target sequence (P83916 whole entry, looked up): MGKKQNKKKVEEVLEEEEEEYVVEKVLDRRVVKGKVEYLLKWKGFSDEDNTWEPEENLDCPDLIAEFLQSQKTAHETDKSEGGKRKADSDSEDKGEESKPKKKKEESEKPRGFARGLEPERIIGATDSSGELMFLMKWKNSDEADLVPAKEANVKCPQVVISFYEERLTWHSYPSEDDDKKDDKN
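AlphaScreen: HP1-beta (50 nM) preformed 30 min with biotin-H3(1-18)K9me3 peptide (50 nM) in PBS pH 7.4, 0.01% Tween-20. Compound added for 30 min at RT, then streptavidin donor/nickel chelate acceptor beads (10 ug/mL) for 30 min.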
PLK1 PBD inh: qHTS for Inhibitors of PLK1-PDB (polo-like kinase 1 - polo-box domain): Primary Screen. Serine/threonine-protein kinase PLK1 (Homo sapiens), P53350. Plk1 PBD binding of FITC phosphopeptide, fluorescence polarization. Potency, µM, for the others: max response, negative = inhibition, most hits filed as inhibitors. actives 2.8% (n = 360,000); also: potency is read from the fitted curve at half-maximal effect; series mostly up to about 57 µM; % is scaled to controls: 0 for no effect and ±100 for the full control effect; nearly all actives have a fitted effect of over 65% in size
JMJD2A Tudor inh: qHTS Assay for Inhibitors of JMJD2A-Tudor Domain; Lysine-specific demethylase 4A (Homo sapiens), O75164; AlphaScreen JMJD2A-Tudor / H3K4me3 peptide binding; Potency, µM (series often up to 114 µM), without a hit: at the top dose activity change, negative = inhibition, hits mostly inhibitors; actives 4.4% (n = 390,000); also: potency is read from the fitted curve at half-maximal effect; % is scaled to controls: 0 for no effect and ±100 for the full control effect; nearly all actives have a fitted effect of over 50% in size
BAZ2B inh: qHTS Assay for Inhibitors of BAZ2B; actives 4.4% (n = 360,000); Bromodomain adjacent to zinc finger domain protein 2B (Homo sapiens), Q9UIF8; Potency, µM (highest dose often 114 µM), for the others: at the top dose activity change, negative = inhibition, actives largely listed as inhibitors; AlphaScreen BAZ2B-H3K14Ac peptide displacement; also: potency is read from the fitted curve at half-maximal effect; % is scaled to controls: 0 for no effect and ±100 for the full control effect; nearly all actives have a fitted effect of over 60% in size
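Complex of BAZ2B and biotin-H3K14Ac (50 nM apiece) forms over 30 min at RT, then faces library compounds up to 110 uM for another 30 min; AlphaScreen beads added, 20 min dark incubation, luminescence read.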
G9a inh-2: qHTS Assay for Inhibitors of Histone Lysine Methyltransferase G9a: Hit Confirmation. shares compounds with JMJD2A Tudor inh. G9a H3K9 monomethylation, AlphaScreen, 2 h. Potency, µM, actives largely listed as inhibitors. actives 89% (n = 370). AID 588344, 2011; also: potency is read from the fitted curve at half-maximal effect; nearly all actives have a fitted effect of over 65% in size
Numbers without * were called inactive; ? = inconclusive; / = no result given; ! = repeats disagree; [ ] = another dose, or the depositor's remark. This is a sample that favours compounds with a hit; in the whole collection about 12% have one here. Unless noted, calls follow the shape of the dose curve; as a rule, active = well fitted curve in the direction sought with a large enough effect; inconclusive = small, poorly fitted or top-dose-only effect, or another doubt; inactive = no such curve, though single readings can be large; an effect the other way counts as inactive or inconclusive.

SMILES	G9a inh-1	PI5P4Ka inh	HP1b binding inh	PLK1 PBD inh	JMJD2A Tudor inh	BAZ2B inh	G9a inh-2
CCOc1ccc(NC(=O)/C(C#N)=C/c2ccc(N3CCCC3)c(C)c2)cc1	2%[59 µM]	-8	17%	20%	-9%	2%	/
COc1ccc(CCNC(=O)Cn2c(C)c3cnn(-c4ccccc4)c(=O)c3c2C)cc1OC	3%[59 µM]	/	28%	/	-15%	-21%	/
COc1ccc(-n2c(SCC(=O)Nc3cccc(S(N)(=O)=O)c3)nc3ccccc3c2=O)cc1OC	-14%	4	18%	0%	-16%	-2%	/
CC(=O)N1CCOc2cc(S(=O)(=O)NCc3ccc(C)cc3)c(Cl)cc21	5%[59 µM]	/	7%	/	-21%	-2%	/
O=C(CSc1cccc[n+]1[O-])Nc1ccccc1Oc1ccccc1	2µM*	-11	?	30µM*	50µM*	-21%	2*
CCC1CN(C(=O)N2CCC(C(=O)NCCC3=CCCCC3)CC2)c2cc(C)ccc2O1 (configuration not stated)	?	/	23%	/	-16%	-18%	/
COc1ccc(N=C2SCC(c3ccccc3)=NN2C)cc1	37%	4	27%	-2%	-11%	-11%	/
CCN(CC)c1ccc(NC(=O)CN2CCN(S(=O)(=O)c3cc(Cl)ccc3OC)CC2)cc1	8.9µM*	/	?	-5%	40µM*	50µM*!	4*
CC(C)C(=O)Nc1ccc(N2CCCC2)cc1	?	2	3%	-3%	?	-38%	1*
CC(C)COC(=O)N1CCCC1C(=O)Nc1nccs1 (configuration not stated)	?	2	-2%	-18%	-14%	-35%	13*
Cc1cc2nn(-c3ccc(F)cc3)nc2cc1N	1µM*	7	8%	-23%	-25%	-28%	0.56*
CCN(CC)c1ccc(NC(=O)Nc2ccc(C(C)=O)cc2)cc1	1.4µM*	-10	-7%	-8%	-32%[57.1 µM]	-26%	0.32*
Cc1cc(C)cc(C(=O)Nc2ccc(N3CCCC3)cc2)c1	-127%	-13	-13%	-10%	?	?	0.71*
COc1ccc(CNC(=O)[C@@H](C)NC(=O)[C@@H]2Cc3ccccc3CN2)cc1	6%	-7	35%	-3%	0%	-4%	/
Cn1c(=O)c(=O)n(C)c2cc(NC(=O)c3cccc(F)c3)c(Cl)cc21	-2%[59 µM]	/	17%	/	-13%	-16%	/
COc1ccc(S(=O)(=O)N(CC(=O)N2CCC(C)CC2)c2ccc(C)cc2)cc1	-37%[59 µM]	/	24%	/	-6%	0%	/
CC(C)(C)C1CCc2c(sc(NC(=O)c3ccncc3)c2C(=O)Nc2ccccc2Cl)C1 (configuration not stated)	2.2µM*	/	26%	/	?	-28%	?
Cc1ccc(NC2CCCN(C(=O)c3cn4cc(Cl)ccc4n3)C2)cc1C (configuration not stated)	?	3	24%	-6%	1%	?	32*
CCOc1ccc(C(=O)CCC(=O)Nc2cccc(S(=O)(=O)N3CCCCC3)c2)cc1	11%[59 µM]	9	8%	8%	-17%	2%	/
CCOc1ccc(NC(=O)CN2CCN(CC(=O)c3ccc(OCC)cc3)CC2)cc1	2.8µM*	1	46%	-10%	?	8%	5.6*
CCOc1cccc(CNc2ccc(O)cc2)c1OCc1ccc(Cl)cc1Cl	2.5µM*	-20	?	-6%	-35%	?	2.5*
CCOC(=O)N1CCc2c(sc(NCc3sccc3C)c2C(=O)Nc2cc(OC)ccc2OC)C1	2.8µM*	/	?	/	11µM*	?	5.8*
OC(CN1CCNCC1)Cn1ccc2ccccc21 (configuration not stated)	4%	/	/	/	/	?	/
Cc1cccnc1NC(=O)c1cccc(S(=O)(=O)NCc2ccccc2)c1	-6%	1	27%	4%	0%	0%	/
COC(=O)CSCC(=O)Nc1nnc(-c2cccc(C)c2)s1	?	-1	7%	-9%	-19%	/	/
SMILES	G9a inh-1	PI5P4Ka inh	HP1b binding inh	PLK1 PBD inh	JMJD2A Tudor inh	BAZ2B inh	G9a inh-2
Oc1ccc2ccccc2c1CN1CCOCC1	0.35µM*	-6	?	27µM*	?	-35%	0.8*
CCOC(=O)N1CCc2c(sc(NCc3ccc(OC)c(Br)c3)c2C(=O)Nc2cc(OC)ccc2OC)C1	1.6µM*	/	?	/	?	-31%	1.8*
CCn1c2ccccc2c2cc(CN3CCN(Cc4ccc(Br)cc4)CC3)ccc21	0.89µM*	/	?	/	4.5µM*	25µM*	25*
O=C1CC(N2CCN(c3ccccc3)CC2)C(=O)N1c1ccc2c(c1)OCCO2 (configuration not stated)	-40%[59 µM]	0	37%	0%	-3%	-1%	/
O=C(Cc1ccccc1)Nc1sc2c(c1C(=O)Nc1ccc(Cl)cc1)CCCC2	0.32µM*	/	?	/	?	?	1.8*
COc1ccc(NC(=O)c2ccc(-c3ccc(C(C)=O)cc3)o2)cn1	1.6µM*	3	-19%	-18%	-27%	2%	?
CSCCC(NC(=O)c1cc(CC(C)C)oc1C)C(=O)O (configuration not stated)	-10%[59 µM]	2	65%	-8%	-9%	-6%	/
Cc1ccc(-c2nn3c(C)nnc3s2)cc1NC(=O)c1ccc(-c2cccc(Cl)c2)o1	?	-53*	55%	?	?	-8%	?
CCOC(=O)N1CCc2c(sc(NCc3cccc(F)c3)c2C(=O)Nc2ccc(OCC)cc2)C1	2µM*	/	-13%	/	?	?	3.6*
Cc1nn(C)c2c1NC(=O)CS2	/	0	/	-6%	/	/	/
Cc1ccc(-n2nc3ccc(N)cc3n2)cc1	?	4	-9%	4%	-6%	-35%	0.25*
CCOc1ccc(NC(=O)CN2CCN(CC(=O)c3ccc(OC)c(OC)c3)CC2)cc1	2.5µM*	-17	0%	19µM*	?	8%	45*
CCOc1ccc(S(=O)(=O)Nc2nc3ccccc3nc2N2CCN(C)CC2)cc1	?	2	30%	-1%	-12%	-28%	?
